Measurements reported in PubChem BioAssay (EPA / NIEHS).
Calls of active or inactive are those of the source. How the source made its calls: active means hit-call score of the fitted dose curve at least 0.9, where 1 is the maximum; inactive means score below 0.9.

These molecules were tested against Heat shock factor protein 1 (Homo sapiens) (UniProt Q00613) (assay: ATG_HSE_CIS: Attagene CIS-FACTORIAL HepG2 Assay for human Heat Shock Transcription Factor 1 (HSE) (AID 2282953)). Settings: HepG2 HSE cis-reporter, Attagene RNA transcription; actives raise or lower the signal.
Description: ATG_CIS is a cell-based, multiplexed-readout assay that uses HepG2, a human liver cell line, with measurements taken at 24 hours after chemical dosing in a 24-well plate.ATG_HSE_CIS is one of 52 assay component(s) measured or calculated from the ATG_CIS assay. It is designed to make measurements of mRNA induction, a form of inducible reporter, as detected with fluorescence intensity signals by Reverse transcription polymerase chain reaction (RT-PCR) and Capillary electrophoresis technology.Data from the assay component ATG_HSE_CIS was analyzed into 1 assay endpoint. This assay endpoint, ATG_HSE_CIS, was analyzed with bidirectional fitting relative to DMSO as the negative control and baseline of activity. Using a type of inducible reporter, measures of mRNA for gain or loss-of-signal activity can be used to understand the reporter gene at the transcription factor-level as they relate to the gene HSF1. Furthermore, this assay endpoint can be referred to as a primary readout, because this assay has produced multiple assay endpoints where this one serves a reporter gene function. To generalize the intended target to other relatable targets, this assay endpoint is annotated to the dna binding intended target family, where the subfamily is heat shock protein.
Human liver HepG2 cells are transiently transfected with multiple reporter transcription units (MRTUs) in 6-well plates using FuGene 6 reagent (Roche; 3 ml FuGene/1 mg DNA). The MRTU constructs are regulated by a cis-regulating element (promoter). […] A major difference between the CIS and TRANS system is that in CIS activities of endogenous TFs are measured, whereas the TRANS assay evaluates changes in activities of exogenous, chimeric NR-Gal4 proteins. […] At the end of 24 hour incubation, total RNA was isolated using TriZol reagent (Invitrogen). The isolated RNA is then reverse-transcribed using oligo(dT) primer and Mo-MLV reverse transcriptase (Invitrogen) with DNAse I (Ambion) treatment for 30 min. The one-tenth of the produced cDNA was amplified by PCR using Taq DNA polymerase (Invitrogen) and two reporter sequence-specific primers. The PCR products were fluorescently labeled by primer extension with 6-arboxyfluorescein (6-FAM) 5'-labeled reporter sequence-specific primer (2 min at 95 C, 20 s at 68 C and 10 min at 72 C) and these products were digested with 5U of HpaI (New England Biolabs) for 2h at 37 C. The fragments were purified using Qiaquick PCR columns (Qiagen), analyzed on an ABI 3130xL genetic analyzer (Applied Biosystems) with peak positions identified by using a set of X-rhodamine (ROX)-labeled MapMarker1000 molecular weight standards (BioVentures). The raw capillary electrophoresis data was processed using Attagraph software (Attagene).

Chain of Heat shock factor protein 1 (Homo sapiens) (Q00613 whole entry, looked up): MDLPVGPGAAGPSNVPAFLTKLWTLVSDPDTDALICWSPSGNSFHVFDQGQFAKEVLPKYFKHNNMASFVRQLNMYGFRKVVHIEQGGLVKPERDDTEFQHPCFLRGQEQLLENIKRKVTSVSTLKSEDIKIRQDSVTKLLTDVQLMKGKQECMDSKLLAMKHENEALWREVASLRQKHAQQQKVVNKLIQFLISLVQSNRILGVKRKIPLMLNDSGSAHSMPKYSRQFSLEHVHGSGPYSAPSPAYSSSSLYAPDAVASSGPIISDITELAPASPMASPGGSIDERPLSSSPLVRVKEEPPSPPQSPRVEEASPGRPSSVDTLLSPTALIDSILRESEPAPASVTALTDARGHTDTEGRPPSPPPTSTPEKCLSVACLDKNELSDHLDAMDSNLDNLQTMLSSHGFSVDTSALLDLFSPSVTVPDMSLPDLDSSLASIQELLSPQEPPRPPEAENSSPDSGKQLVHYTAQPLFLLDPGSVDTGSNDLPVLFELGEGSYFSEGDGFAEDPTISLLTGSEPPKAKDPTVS

SMILES | outcome | AC50
Cc1cccc(C)c1C | inactive | 
CN(CCOc1ccc(CC2SC(=O)NC2=O)cc1)c1ccccn1 (stereo not given) | inactive | 
Clc1cccc(Cl)n1 | inactive | 
CCCCCCCCCCCCCCCCCC(=O)OCC(CC)CCCC (stereo not given) | inactive | 
CCCC(=O)C(C)=O | inactive | 
CC(C)[C@@H]1CC[C@@H](C)CC1=O | inactive | 
Cc1ccc2n[nH]nc2c1 | inactive | 
Cc1ccc(S)cc1 |  | 161 µM (active)
CC(=O)c1c(C)cc(C(C)(C)C)cc1C | inactive | 
COCCOCCOCCOCCOCCO | inactive | 
O=C(O)COCCN1CCN(C(c2ccccc2)c2ccc(Cl)cc2)CC1 (stereo not given) | inactive | 
CCC(C)(O)CCC=C(C)C (stereo not given) | inactive | 
CN(C)c1ccc(O)c2c1C[C@H]1C[C@H]3[C@H](N(C)C)C(=O)C(C(N)=O)=C(O)[C@@]3(O)C(=O)C1=C2O | inactive | 
CC(C=O)Cc1ccc(C(C)C)cc1 (stereo not given) | inactive | 
CC(=O)OCCOC(C)=O | inactive | 
OCC(CO)(CO)COCC(CO)(CO)CO | inactive | 
CC(=O)Nc1ccccc1O | inactive | 
Cc1c(N(C)C)c(=O)n(-c2ccccc2)n1C | inactive | 
O=S(=O)(O)NC1CCCCC1 | inactive | 
CC(C)=CCCC(C)=CCCC(C)=CCO | inactive | 

SMILES | outcome | AC50
O=[N+]([O-])c1ccc(Nc2ccc(Nc3ccccc3)c(S(=O)(=O)O)c2)c([N+](=O)[O-])c1 |  | 178 µM (active)
C=C(C)C(=O)O[C@H]1C[C@@H]2CC[C@@]1(C)C2(C)C | inactive | 
C=C(C)C(=O)OCCOC(=O)CC(C)=O | inactive | 
c1ccc(CCCc2ccccn2)cc1 | inactive | 
Nc1cccc(S(=O)(=O)c2cccc(N)c2)c1 | inactive | 
CC[Si](OC(C)=O)(OC(C)=O)OC(C)=O | inactive | 
CCCCCCCCCCCCOCCO | inactive | 
CCCCCCOC(=O)CCCCC | inactive | 
NC(=O)NC1NC(=O)NC1=O (stereo not given) | inactive | 
Cc1ncc([N+](=O)[O-])n1C | inactive | 
CCc1ccc(C=O)cc1 | inactive | 
O=P(c1ccccc1)(c1ccccc1)c1ccccc1 | inactive | 
CCCCCCCCC=O | inactive | 
CCCCc1ccc(N)cc1 | inactive | 
O=C(O)CCSCCC(=O)O | inactive | 
CC(C)C[C@H]1C(=O)N2CCC[C@H]2[C@]2(O)O[C@](NC(=O)[C@@H]3C=C4c5cccc6[nH]c(Br)c(c56)C[C@H]4N(C)C3)(C(C)C)C(=O)N12 | inactive | 
C=CC(C)(CCC=C(C)C)OC=O (stereo not given) | inactive | 
C/C=C(\C)C(=O)OCc1ccccc1 | inactive | 
CC(C)(C)NC(N)=O | inactive | 
CC(C)(C)c1n[nH]c(=S)n(N)c1=O | inactive | 
